Reference: PubChem BioAssay AID435030 (The Scripps Research Institute Molecular Screening Center, 2010)
In all, about 330,000 compounds went through this assay and about 940 (0.28%) were called active. The sample as a whole holds a higher share of actives than the screen did. Values without a mark were called inactive. Cut-off read from the data, not from the text of the source: active = inhibition above about 12%; inactive = the rest.

Assay: growth inhibition of E. coli expressing H. pylori AddAB, primary screen, AddAB inhibitor project, absorbance (AID 435030);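 note: 0% = vehicle wells of infected cells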
Details: at 11.9 µM, stronger effect = higher value
Work on Cc1cnc(NC(=O)c2ccccn2)s1 yielded an inhibition of -4.66%. Compound CNc1ccc(SC#N)cc1 has an inhibition of 3.2%. Nc1nonc1-n1nnc(C(=O)N/N=C/c2c[nH]c3ccccc23)c1-c1ccccc1 gave an inhibition of 0.34%. Cc1nnc(SCCCCSc2nnc(C)c(=O)[nH]2)[nH]c1=O showed an inhibition of -1.42%. Work on Cc1ncoc1C(=O)NCCC(c1ccccc1)c1ccccc1 yielded an inhibition of 0.08%. In the case of C=C1c2c(Cl)ccc(O)c2C(O)=C2C(=O)[C@]3(O)C(O)=C(C(N)=O)C(=O)[C@@H](N(C)C)[C@@H]3[C@@H](O)C12 (stereo partly drawn), the inhibition is reported as 103% (active). Work on Cc1nc2ccccc2nc(=O)c1NNc1ccc([N+](=O)[O-])cc1 yielded an inhibition of 0.52%. With CCC1CO/C(=C(\C(=C(Cl)Cl)N2CCOCC2)[N+](=O)[O-])N1 (stereo not drawn) the inhibition was 0.26%. With COc1cccc(OC)c1CN(C)C(=O)c1cnccc1C(F)(F)F the inhibition was 3.15%. For O=C(Cc1ncc(C(F)(F)F)cc1Cl)Nc1cccc(Br)c1, the inhibition was 0.17%. For CC(C)(C)OC(=O)C1=C(CO)CS[C@@H]2[C@H](NC(=O)Cc3ccccc3)C(=O)N12, the inhibition was 0.4%. CCOCCCn1c(NN)nc2ccccc2c1=O gave an inhibition of 1.87%. Compound Brc1ccc(CN2CC[C@H]3C=CCc4cccc(c43)C2)cc1 has an inhibition of 4.02%. C=CCNC(=O)c1csc(-c2ccccc2)n1 gave an inhibition of 0.48%. NC(=O)COC(=O)c1sc2cc(F)ccc2c1Cl showed an inhibition of 1.69%. Compound COc1ccc(OC)c(NC(=O)C2CCCN2S(=O)(=O)c2cccc3nsnc23)c1 (stereo not drawn) has an inhibition of 2.19%. With O=C1c2ccccc2NC(c2ccc(-c3cccc(Cl)c3)o2)N1O (stereo not drawn) the inhibition was 21.1% (active). C=C1c2cccc(OC)c2O[C@H](C(=O)OCC)[C@@H]1CCCCCC showed an inhibition of -0.56%. Compound COc1cccc(NC(=O)C(Sc2nc3ccccc3c(=O)n2CC(C)C)c2ccccc2)c1 (stereo not drawn) has an inhibition of 2.26%. O=C(N/N=C\c1ccc(-c2ccc(Cl)c(Cl)c2)o1)C(=O)N1CCCC1 gave an inhibition of -0.96%. CCOC(=O)N1CCC(Nc2c(NCCCN3CCN(c4ccc(OC)cc4)CC3)c(=O)c2=O)CC1 showed an inhibition of 2.85%. Work on O=C(NNC(=O)C1CCCC1)c1ccc(F)cc1 yielded an inhibition of -2.96%. For CC(=O)N(O)CCCCCNC(=O)CCC(=O)N(O)CCCCCNC(=O)CCC(=O)N(O)CCCCCNC(=O)CCC(=O)O, the inhibition was 22% (active). COc1ccc(CCNC(=O)/C(C#N)=C2\N=C(NC(=O)c3cccs3)c3ccccc32)cc1 showed an inhibition of 3.86%. With C#CCSc1nnc(-c2sc3ccccc3c2Cl)o1 the inhibition was 1.12%. Work on O=C(NCc1ccco1)c1ccc([N+](=O)[O-])cc1Cl yielded an inhibition of 0%. Work on C[C@H]1[C@H]2c3nc4ccccc4n3C[C@H]1ON2C1CCCCC1 yielded an inhibition of 3.89%. Compound NS(=O)(=O)c1cccc(NC(=O)COC(=O)c2cc([N+](=O)[O-])ccc2N2CCCC2)c1 has an inhibition of 0.9%. CSCCC(NC(=O)c1cc([N+](=O)[O-])cc([N+](=O)[O-])c1)c1nc2ccccc2[nH]1 (stereo not drawn) showed an inhibition of 2.67%. Work on CC(=O)Nc1ccc(CN2CCN(Cc3ccc(F)c(F)c3)C(CCO)C2)cc1 (stereo not drawn) yielded an inhibition of 2.22%. Cc1nn(CC#N)c(=O)n1N(C)c1ncc(C(F)(F)F)cc1Cl showed an inhibition of -0.77%. With CCOc1cc(S(=O)(=O)NCc2ccc3c(c2)OCO3)ccc1F the inhibition was 1.89%. In the case of Cc1ccc(SCc2c(C(=O)N/N=C/c3cccnc3)nnn2-c2nonc2N)cc1, the inhibition is reported as 3.86%. Cc1ccc(NC(=O)CN(C)C(=O)COC(=O)C(C)(C)Oc2ccc(Cl)cc2)cc1 showed an inhibition of 1.52%. Compound Cc1ccc(Cn2c(=N)c(S(=O)(=O)c3ccc(C)cc3)cc3c(=O)n4ccccc4nc32)cc1 has an inhibition of 1.33%. Work on COc1cc(C)c(C(C)C)cc1S(=O)(=O)n1ccnc1 yielded an inhibition of 2.64%. With COC(=O)c1oc2ccc(Br)cc2c1NC(C)=O the inhibition was -2.24%. For O=C(OCC1O[C@@H](OC(=O)c2cc(O)c(O)c(O)c2)[C@@H](OC(=O)c2cc(O)c(O)c(O)c2)[C@@H](OC(=O)c2cc(O)c(O)c(O)c2)[C@@H]1OC(=O)c1cc(O)c(O)c(O)c1)c1cc(O)c(O)c(O)c1 (stereo partly drawn), the inhibition was 27.8% (active). In the case of O=c1ccc2c(-c3ccccc3S(=O)(=O)O)c3ccc(O)c(O)c3oc-2c1O, the inhibition is reported as 22.5% (active). In the case of NC(=O)NCCCC(=O)O, the inhibition is reported as 4.03%. CC(=O)NN1C(=O)c2ccccc2NC1c1ccccc1 (stereo not drawn) showed an inhibition of 0.33%. For Cc1cccc(NC(=O)Cn2cc(C(=O)c3ccco3)c3ccccc32)c1, the inhibition was 13.8% (active). O=C(c1nnc(-c2ccc(Cl)cc2)o1)C1CCCC1 showed an inhibition of 0.77%. COc1ccc(C(=O)c2c(C)c(CCC#N)n3ccccc23)c(OC)c1 gave an inhibition of 4.64%. For CCOc1ccc(N(CC(=O)Nc2ccccc2F)S(=O)(=O)c2c(C)[nH]c(=O)[nH]c2=O)cc1, the inhibition was 3.71%. For COc1ccc(C(=O)c2oc3ccc(Br)cc3c2NC(C)=O)cc1, the inhibition was 100% (active). Work on COc1ccccc1CNC(=O)Cn1c(=O)oc2cc(Cl)ccc21 yielded an inhibition of 4.32%. Compound CCn1c(=O)c([N+](=O)[O-])c(NCc2ccc3c(c2)OCO3)c2ccccc21 has an inhibition of -0.08%. CS(=O)(=O)N(CC(=O)Nc1ccc(Cl)c(Cl)c1)C1CCCCC1 showed an inhibition of -0.7%. In the case of C=CCNC(=O)c1cc(-c2ccccc2O)on1, the inhibition is reported as 96.1% (active). For COc1ccc(CNC(=O)CN(Cc2ccc(Cl)cc2)S(C)(=O)=O)cc1, the inhibition was 3.57%. For CN(C)[C@@H]1C(=O)C(C(N)=O)=C(O)[C@@]2(O)C(=O)C3=C(O)c4c(O)ccc(Cl)c4[C@@H](O)[C@H]3C[C@@H]12, the inhibition was 100% (active). With C=CC1=C(C(=O)O)N2C(=O)[C@@H](NC(=O)/C(=N\OCC(=O)O)c3csc(N)n3)[C@H]2SC1 the inhibition was 99.5% (active). In the case of FC(F)(F)c1ccc2nnc(-c3c(Cl)cccc3Cl)n2c1, the inhibition is reported as 2.64%. Work on O=C1N[C@H](Cc2ccccc2)C(=O)N[C@H]1Cc1cn(S(=O)(=O)c2ccccc2)c2ccccc12 yielded an inhibition of 3.88%. Work on CC(=O)/C(=N\Nc1ccc(Cl)cc1Cl)Sc1cccc2cccnc12 yielded an inhibition of -1.2%. COc1ccc(CC(=O)Nc2c(C(N)=O)oc3ccccc23)cc1 gave an inhibition of 2.54%. In the case of CC[C@H]1OC(=O)[C@H](C)[C@@H](O[C@H]2C[C@@](C)(OC)[C@@H](O)[C@H](C)O2)[C@H](C)[C@@H](O[C@@H]2O[C@H](C)C[C@H](N(C)C)[C@H]2O)[C@](C)(O)C[C@@H](C)[C@@H]2N[C@@H](COCCOC)O[C@H]([C@H]2C)[C@]1(C)O, the inhibition is reported as 41% (active). For Cc1cn(C2C=CC(CO)O2)c(=O)[nH]c1=O (stereo not drawn), the inhibition was 20.5% (active). Compound Cc1nnc(SCC2=C(C(=O)O)N3C(=O)C(NC(=O)Cn4nc(C)c(Cl)c4C)C3SC2)s1 (stereo not drawn) has an inhibition of -3.23%. In the case of O=C(Cc1c(F)cccc1Cl)Nc1ncc([N+](=O)[O-])s1, the inhibition is reported as 5.83%. For COc1ccc2cc(CCl)c(Cl)nc2c1, the inhibition was -0.08%. In the case of O=C(O)c1cccc(NC(=S)N/N=C/c2c[nH]c3ccccc23)c1, the inhibition is reported as 3.31%. For CC(NC(=O)COC(=O)C1CCN(S(=O)(=O)c2ccccc2C(F)(F)F)CC1)c1ccccc1 (stereo not drawn), the inhibition was 0.81%. In the case of O=C(NNC(=O)C1C2CCC(C2)C1C(=O)O)c1ccc(Cl)cc1 (stereo not drawn), the inhibition is reported as -0.52%. Compound COC(=O)N/N=C/c1cn(CCCOc2ccc(C)cc2)c2ccccc12 has an inhibition of 3.22%. CCOc1ccccc1NC(=O)COc1ccc(S(=O)(=O)N2CCCC2)cc1 showed an inhibition of 2.68%. In the case of Nc1nonc1-n1nnc(C(=O)N/N=C/c2cc(Br)ccc2O)c1CSC1=NCCS1, the inhibition is reported as 17.5% (active). Work on CCOC(=O)c1cnc(-n2nc(C)cc2C)nc1NNc1cc(C)nc(-c2ccccc2)n1 yielded an inhibition of 1.33%. For CCn1c(/C=C/c2ccc([N+](=O)[O-])o2)nc2ccccc2c1=O, the inhibition was 17.8% (active). With Cc1ccc(C(=O)N/C(=C\c2cccs2)C(=O)NCCc2ccccn2)cc1C the inhibition was -1.59%. Work on Cc1ccc(OCC(=O)c2cc(C)n(Cc3ccco3)c2C)c([N+](=O)[O-])n1 yielded an inhibition of 3.36%. Compound O=C(O)C(c1ccccc1)N1C(=O)/C(=C\c2ccc(-c3cccc(Cl)c3)o2)SC1=S (stereo not drawn) has an inhibition of 1.17%. Work on CCc1noc(C)c1C(=O)NNC(=O)c1ccc(F)cc1 yielded an inhibition of -0.34%. In the case of Cn1ccc(=Nc2ccc(NC(=O)c3ccc(N=c4ccn(C)c5ccc([N+](=O)[O-])cc45)cc3)cc2)cc1, the inhibition is reported as 95.1% (active). For COC(=O)C1=C(Nc2ccc(C)cc2)C=C(C)C(C(=O)OC)C1c1ccc(F)cc1 (stereo not drawn), the inhibition was 1.3%. Compound COc1nc(N(C)C)nc(N2CC(=O)N(CCNS(=O)(=O)c3ccc(C)cc3)C2=N)n1 has an inhibition of -0.32%. COc1ccc(CCN=C2SCC(=O)N2Cc2ccccc2)cc1OC gave an inhibition of 1.52%. For CC(Sc1nnc(Cc2ccc([N+](=O)[O-])cc2)o1)C(N)=O (stereo not drawn), the inhibition was 2.62%. Compound CCOC(=O)C1=NOC(Cn2cc(C(C)=O)c(=O)[nH]c2=O)C1 (stereo not drawn) has an inhibition of 3.64%. Cc1ccc(C23CC4CC(CC(C(=O)NCC(=O)O)(C4)C2)C3)cc1 gave an inhibition of 1.92%. For CCCCOc1ccc(Cl)cc1CSc1nncn1N, the inhibition was 0.43%. Compound CC(=O)NC(=S)Nc1ccc(NC(=S)NC(=O)c2ccc([N+](=O)[O-])cc2)cc1 has an inhibition of -0.43%. With Cc1ccc(NC(=O)C(C)Sc2nnc(C3CC3)n2C2CC2)cc1S(=O)(=O)N1CCOCC1 (stereo not drawn) the inhibition was -0.26%. For C=CC1=C(C(=O)O)N2C(=O)[C@@H](NC(=O)/C(=N/OCC(=O)O)c3csc(N)n3)[C@H]2SC1, the inhibition was 97.5% (active). With Cc1ccc(O)c(NC(=O)c2cc(-c3ccco3)on2)c1 the inhibition was 2.66%. For Cc1ccc(C(=O)/C=C/Nc2ccc(S(=O)(=O)Nc3onc(C)c3C)cc2)cc1, the inhibition was 12.7% (active). For Cc1ccc(Sc2ccncc2S(N)(=O)=O)cc1, the inhibition was 4.14%.
